Shown are actives, neighbours in structure and some others; about 19% of the full set was active somewhere.
HT1080 IDH1KD tx = qHTS for induction of synthetic lethality in tumor cells producing 2HG: qHTS for the HT-1080-IDH1KD cell line. HT-1080 IDH1 knockdown viability, ATP luminescence, 48 h. AID 686971, 2013. hit rate 2% among 360,000. Potency, µM (titrated, usually from 46.1 µM), usual class: cytotoxic
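Assay cells: HT-1080 with IDH1 knockdown, 750 per well, RPMI/5% FBS. Exposure: 48 h at 37 °C following 2 h pre-incubation. Read: CellTiter-Glo luminescence; fitted concentration-response, curve class assigned.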
TDP1 cell noCPT = qHTS for Inhibitors of human tyrosyl-DNA phosphodiesterase 1 (TDP1): qHTS in cells in absence of CPT; DT40 Tdp1-/- hTDP1 cells, no CPT, ATP luminescence, 48 h; Potency, µM (highest dose often 46.2 µM), usual class: inhibitors; hit rate 15% among 420,000; AID 686978, 2013; note: nearly all actives have a fitted effect of over 55% in size
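Growth kinetics read by CellTiter-Glo luminescence after ≥48 hr at 37 °C. Cells: DT40 Tdp1-/- stably carrying human TDP1, 400 per well, compound exposure in the absence of CPT (DMSO vehicle).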
IL1B secr inh = qHTS for Inhibitors of Inflammasome Signaling: IL-1-beta AlphaLISA Primary Screen; activity change, % at 57.5 µM; THP-1 LPS/ATP IL-1B secretion, AlphaLISA, 16 h; active compounds read low; hit rate 4.7% among 360,000; in the data active = activity change below about -50%; inconclusive = mostly about -30% to -49%
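THP-1 cells pretreated 1 hr with compounds (up to 57.5 uM final), then stimulated with LPS (250 ng/mL final) plus ATP (1.25 mM final); secreted IL-1B measured by AlphaLISA after 16 hr, decreased signal indicating inhibition.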
HT1080NT lethal = qHTS for induction of synthetic lethality in tumor cells producing 2HG: qHTS for the HT-1080-NT fibrosarcoma cell line; HT-1080-NT fibrosarcoma viability, CellTiter-Glo ATP luminescence, 48 h; Potency, µM (titrated, usually from 46.1 µM), most hits filed as cytotoxic; hit rate 1.6% among 360,000; AID 686970, 2013;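 note: NT is the 2HG producing partner of a matched IDH1 knockdown line; nearly all actives have a fitted effect of over 55% in size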
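Read-out is CellTiter-Glo luminescence after 10 minutes at room temperature, following 48 hours' compound treatment of HT-1080-NT cells (750 cells/well, RPMI, 5% FBS, 37 degrees C).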
TDP1 cell CPT = qHTS for Inhibitors of human tyrosyl-DNA phosphodiesterase 1 (TDP1): qHTS in cells in presence of CPT; Potency, µM (series often up to 46.2 µM), usual class: inhibitors; chicken DT40 Tdp1-/-;hTDP1 cells + 20 nM CPT, ATP luminescence, 48 h; hit rate 12% among 420,000; note: nearly all actives have a fitted effect of over 55% in size
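Chicken DT40 Tdp1-/- cells complemented with human TDP1, 400 cells/well, exposed to compounds plus 20 nM camptothecin for at least 48 h at 37 C; viability read as ATP content by CellTiter-Glo luminescence.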
Hits are given with their value; i = inactive; ? = inconclusive; nt = no result given; ! = a repeat was not active. Unless noted, calls come from the whole dose curve; as a rule, active = well fitted curve in the direction sought with a large enough effect; inconclusive = small, poorly fitted or top-dose-only effect, or another doubt; inactive = no such curve, though single readings can be large; an effect the other way counts as inactive or inconclusive.

SMILES	HT1080 IDH1KD tx	TDP1 cell noCPT	IL1B secr inh	HT1080NT lethal	TDP1 cell CPT
Cc1ccc(S(=O)(=O)Nc2ccc3nc(N)sc3c2)cc1	?	12µM	i	i	13µM
COc1cc(-c2nnc(SCC(=O)N3CCCC3)o2)cc(OC)c1OC	i	i	i	i	i
CCOc1ccc2oc(C(=O)N(CCOC)c3c(N)n(CC(C)C)c(=O)[nH]c3=O)c(C)c2c1	i	i	i	i	i
Oc1ccccc1Nc1nc(NCC2CCCO2)c2ccccc2n1 (configuration not stated)	i	26µM	-109	i	16µM
CCOc1ccccc1CNC(=O)C(CC)n1nc(C)c2c(C)n(-c3ccccc3)nc2c1=O (configuration not stated)	nt	?	nt	nt	18µM
COc1ccc2c(c1)CC(NC(=O)Nc1cc(Cl)ccc1OC)CO2 (configuration not stated)	nt	?	nt	nt	23µM
CCCCCCCCCc1nc2sc3c(c2c(=O)n1NC(=O)c1ccccc1[N+](=O)[O-])CC(C)(C)OC3	?	?	-74.4	?	?
CC[C@H](C)NC(=O)c1ccc(Cn2c(=S)[nH]c3c([nH]c4ccc(OC)cc43)c2=O)cc1	i	i	i	i	?
CCOC(=O)C1CCN(Cc2ccc(OCc3ccccc3)cc2)CC1	i	i	i	i	i
CCc1nc2ccc(C(=O)NCCCN3CCCC3=O)cn2c1N(CC)Cc1cccc(Br)c1	i	?	i	i	20.6µM
Oc1ccc(/C=N/NC(=S)Nc2cccnc2)cc1O	i	i	i	i	i
O=C(CSc1ccc([N+](=O)[O-])cc1)Nc1cccc(S(=O)(=O)N2CCOCC2)c1	i	i	-68	i	i
CCCCOc1ccc(C(=O)N2CCC(c3nc4ccccc4o3)CC2)cc1	nt	13µM	nt	nt	?
CC(=O)c1cn(CCOc2cc(C)ccc2C)c2ccccc12	9.2µM	4.11µM	i	?	3.66µM
CC1=C(/C=C/C(C)=C/C=C/C(C)=C\C(=O)O)C(C)(C)CCC1	i	23.1µM!	i	i	?
COc1cccc(Nc2nc(-c3sc(NC(=O)c4ccccc4)nc3C)cs2)c1	i	21µM	i	?	18µM
COc1ccc(C=CC(=O)c2ccc([N+](=O)[O-])cc2)cc1	i	i	i	i	i
Cc1cc(C)n2nc(C(=O)OCC(=O)N3C(C)CCCC3C)nc2n1 (configuration not stated)	i	i	i	i	i
CN1CCCCCC1C(=O)N1CCC(N2CCC(C(=O)N3CCOCC3)CC2)CC1 (configuration not stated)	i	i	i	i	i
COc1ncc2nc(CCc3ccccc3)c(=O)n(Cc3cccs3)c2n1	nt	21µM	nt	nt	?
CCOc1ccc(Nc2nc(C)c(NC(=O)c3ccc(C)cc3)c(Nc3ccc(OCC)cc3)n2)cc1	nt	2.6µM	nt	nt	1.3µM
CCOc1ccc(-c2nonc2NC(=O)c2ccco2)cc1	i	i	i	?	i
CC(=O)c1cc(-c2ccccc2)n(CCC(=O)Nc2ccc(C(C)C)cc2)c1C	nt	5.8µM	nt	nt	8.2µM
COc1ccc(CNC(=O)C2CCCN(C(=O)Nc3ccc(OC)cc3)C2)cc1 (configuration not stated)	i	i	i	i	i
CCN1C(C(=O)c2ccccc2)=C(OC(=O)COc2ccc(C)cc2)c2ccccc2S1(=O)=O	nt	16µM	nt	nt	?
SMILES	HT1080 IDH1KD tx	TDP1 cell noCPT	IL1B secr inh	HT1080NT lethal	TDP1 cell CPT
CC(CNC(=O)c1cccs1)c1ccc([N+](=O)[O-])cc1 (configuration not stated)	i	i	?	i	i
CCOc1cc(-c2ccc(OC(=O)c3ccccc3)c(OC)c2)cc(=O)c2c(C)oc(C)c12	nt	5.8µM	nt	nt	6.5µM
CCOc1ccc(Nc2nc(Nc3ccc(OCC)cc3)nc(N3CCOCC3)n2)cc1	nt	i	nt	nt	i
CC1CC2=C(NC(=S)NC2c2ccccc2F)/C(=C/c2ccccc2F)C1 (configuration not stated)	i	?	i	i	?
CCOc1ccc(OCCn2c(=S)[nH]c3ccccc32)cc1	i	i	i	i	i
c1ccc(Cn2sc(=Nc3ccccc3)nc2-c2ccccc2)cc1	nt	i	nt	nt	i
CCS(=O)(=O)N1Cc2ccccc2CC1C(=O)Nc1nc2c(C)cccc2s1 (configuration not stated)	i	26µM	i	i	i
O=S(=O)(NCCN1CCOCC1)c1ccc2c(c1)OCCO2	i	i	-73.9	i	i
COc1ccc(-c2noc(CSc3nnc(-c4ccccc4)n3C)n2)cc1	i	15µM!	i	i	23µM!
CCSc1ncc(Cl)c(C(=O)Nc2ccc(S(=O)(=O)N(C)c3ccccc3)cc2)n1	nt	11.6µM	nt	nt	11.6µM
CCc1ccc(NC(=O)CSc2nc3c(sc4ccccc43)c(=O)n2CCCOC(C)C)cc1	nt	21µM	nt	nt	i
CCC(C)NC(=O)c1ccc(NC(=O)C2=C(C)OCCS2)cc1 (configuration not stated)	i	i	i	i	i
Clc1ccccc1NCSC1=NCCS1	i	i	i	i	i
CCCCN1C(=O)C(CC(=O)NCc2cccc3ccccc23)CC(C(=O)N(C)C)=C1C (configuration not stated)	i	?	i	i	i
O=[N+]([O-])c1ccc(O)c(/C=N/Nc2nc3ccccc3[nH]2)c1	?	2.1µM	i	?	4.1µM
COc1ccc(C(CNC(=O)c2oc3ccc(Br)cc3c2C)N2CCCCC2)cc1 (configuration not stated)	i	9.2µM	-82	i	13µM
O=C(CN1C(=O)NC2(CCCC2)C1=O)OCc1c(F)cccc1Cl	i	i	i	i	i
COc1ccc(/C=C2\SC(N3CCc4ccccc4C3)=NC2=O)cc1OC	?	?	i	?	i
COc1cc(OC)c2c(c1C(CCN1CCOCC1)c1ccc(N(C)C)cc1)OC(=O)CC2c1ccc(N(C)C)cc1 (configuration not stated)	i	?	i	i	16µM
COC(=O)CN1CCN(C(=O)c2ccc(F)cc2)c2ccccc2C1	i	i	i	i	i
Cc1c(C(=O)Nc2nc(-c3ccccn3)cs2)oc2ccccc12	?	3.7µM	i	?	5.2µM
CC(=O)Nc1ccc(N(C(=O)c2ccco2)C(C(=O)NC2CCCCC2)c2ccccc2)cc1 (configuration not stated)	i	?	-53.1	i	i
O=C(CCN1C(=O)c2ccccc2C1=O)C1=NN[C@@H]2C(=O)N(c3ccc4c(c3)OCO4)C(=O)[C@H]12	i	i	i	i	i
